Here are results for seven molecules from PubChem BioAssay (NCATS).

Inconclusive results are not listed. Calls of active or inactive are those of the source. Unless noted, the call rests on the fitted dose curve; in most records, active means well fitted curve in either direction with a large enough effect (not every such curve was filed as active); inconclusive means small, poorly fitted or top-dose-only effect, or another doubt; inactive means flat fitted curve, though single readings scatter.

Experiment [1] concerns the target Lysosomal acid glucosylceramidase (Homo sapiens) (UniProt P04062). Kind of experiment: Glucocerebrosidase-p2 (AID 348; in the data active means potency below about 10 µM; further: potency means the concentration at half of the fitted maximal effect). Conditions: purified GBA, blue fluorogenic substrate, 40 min. The method in brief:
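Normal human glucocerebrosidase (0.2 nM) with blue fluorogenic substrate (80 uM final) in citrate/phosphate pH 5.9 with 10mM sodium taurocholate, 0.01% tween-20; 40 min RT, NaOH/glycine stop; fluorescence Ex 365/Em 440; AC50 from a titration from 0.6 nM upwards.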

A short description of experiment [2]: AP1 Signaling Pathway (AID 357).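 Further: ME-180 reporter cells stimulated with EGF at its EC50 level; on the % scale 0 is the no-effect control and ±100 the full control effect.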 Conditions: ME-180 AP-1-bla reporter, EGF-induced, beta-lactamase ratio, 5 h; at 7.69 µM (top of the series) unless noted. The gist of the method:
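A ratiometric CCF4 readout (405 nm excitation; 460 and 530 nm emission) quantified AP-1-driven beta-lactamase in ME-180 cells after 5 h with compound and EC50 EGF; AC50 values were derived for activators and inhibitors.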

Experiment [3] has as its target Cytochrome P450 1A2 (Homo sapiens) (UniProt P05177). Nature of the experiment: p450-cyp1a2 (AID 410; calls by dose curve; further: potency means the concentration at half of the fitted maximal effect;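 on activity change, negative = inhibition: -100% = full effect of reference inhibitor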). To be noted: recombinant CYP1A2, luciferin-ME demethylation, luminescence; series mostly up to 57 µM. The method in brief: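 Read-out is luminescence from luciferin produced by CYP1A2 demethylation of Luciferin-ME (100uM, at Km). Detection reagent stopped the 60 min NADPH-dependent reaction; signals were normalized to 57 uM furafylline.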

Experiment [4] is described as follows: NFAT Signaling Pathway (AID 444).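 Further: carbachol stimulus at about its EC50 of 1 µM final; on the % scale 0 is the no-effect control and ±100 the full control effect.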 Conditions: Jurkat NFAT-bla M1, carbachol, beta-lactamase ratio, 5 h; at 7.69 µM (top of the series) unless noted. The gist of the method: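 Jurkat cells with NFAT-driven β-lactamase reporter and co-expressed M1 receptor, stimulated with carbachol (final 1 uM, ~EC50), compound titration, 5 h at 37 °C. CCF4 loaded 1 h at RT; 460/530 nm ratio gave %activity and AC50.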

Experiment [5] can be described thus: Stat Signaling Pathway (AID 446).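 Further: ME-180 cervical cancer cells given 40 pM IL-6 alongside compound; SIE-controlled beta-lactamase reporter measured as 460/530 nm FRET emission ratio; on the % scale 0 is the no-effect control and ±100 the full control effect.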 Conditions: ME-180 (cervical carcinoma) SIE beta-lactamase reporter, IL-6 stimulated, 5 h; at 7.69 µM (top of the series) unless noted. The gist of the method:
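Compound effects on IL-6-induced STAT reporter activity were measured in ME-180 cells. After overnight culture, cells were co-treated with 40 pM IL-6 for 5 hrs before beta-lactamase substrate loading at room temperature.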

Experiment [6] has as its target Glucocorticoid receptor (Homo sapiens) (UniProt P04150). Kind of experiment: GR-EFC Redistribution (AID 451; calls by dose curve; further: potency means the concentration at half of the fitted maximal effect). To be noted: CHO-K1 GR-EFC translocation, beta-gal luminescence, 2 h. The method in brief:
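CHO-K1 cells expressing nuclear EA and GR-ED fragments of b-gal; compounds titrated up to 46 uM final, 2 h at 37 C. GR nuclear translocation read as complemented b-gal luminescence after 1 h RT detection.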

Experiment [7] deals with Mitogen-activated protein kinase 10 (Mus musculus) (UniProt Q61831). Nature of the experiment: JNK3 AlphaScreen Assay (AID 530).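 Further: kinase came from lysate of stimulated human HepG2 cells; signal reports phosphorylation of biotinylated GST-cJun 1-79 at Ser73 with 10 µM ATP; on the % scale 0 is the no-effect control and ±100 the full control effect.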 To be noted: JNK3 lysate, c-Jun phosphorylation; series mostly up to 57.1 µM. The method in brief: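 HepG2 lysate (IL-1b/TNFa pre-activated) + biotin-GST-cJun 1-79 + anti-pSer73 cJun; cpd titration, 15 min RT; ATP 10 uM start; Tris pH 7.6, MgCl2, DTT, vanadate; beads in EDTA buffer; AlphaScreen.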

The target in experiment [8] is 3',5'-cyclic-AMP phosphodiesterase 4B (Homo sapiens) (UniProt Q07343). Nature of the experiment: qHTS Assay for Inhibitors of PDE-IV (AID 607; active means well fitted activation curve with a large enough effect in the main read-out, with a control signal flat, not every such curve was filed as active; further: % of control where 0% means no effect). Conditions: HEK293 ACTOne CNG channel cells, membrane potential fluorescence; series mostly up to 22.9 µM. The gist of the method: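 ACTOne HEK293 cells carry a modified cAMP-gated CNG channel and express endogenous PDE4; plated 1000 cells/well, compounds up to 22.9 uM final. Membrane-potential dye fluorescence (ex 535/em 590) was read; parental cells received 10 uM forskolin + 100 uM RO 20-1724.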
A general note: In qHTS, concentration-response curves come from the screen itself.

Experiment [9] deals with Cytochrome P450 3A4 (Homo sapiens) (UniProt P08684). Nature of the experiment: qHTS Assay for Activators of Cytochrome P450 3A4 (AID 885; active means well fitted curve in the direction sought with a large enough effect; an effect the other way counts as inactive or inconclusive; further: nearly all actives have a fitted effect of over 65% in size; further: potency means the concentration at half of the fitted maximal effect). To be noted: recombinant CYP3A4, Luciferin-PPXE luminescence, 60 min; series mostly up to 57.1 µM. The gist of the method:
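CYP3A4 activity: Luciferin-PPXE O-dealkylation, 25uM substrate, 200mM KPO4, RT throughout. Read-out is luciferase luminescence; higher values reflect activation.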

Experiment [10] is described as follows: qHTS Assay for Lipid Storage Modulators (AID 1519; calls by dose curve). Conditions: Drosophila S3 cells, BODIPY lipid droplet/cell ratio, laser cytometry, cells loaded with oleic acid; for activity change, negative = inhibition: at 57.5 µM (top of the series). The gist of the method:
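Cells seeded at 5,000 per well were treated with compounds over a concentration series and loaded with oleic acid (400 uM, as added). Lipid droplet fluorescence (488 nm excitation, 500-530 nm channel) was read by laser-scanning cytometry and normalized to 20 uM Triacsin C.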

A short description of experiment [11]: Primary qHTS for small molecule stabilizers of the endoplasmic reticulum resident proteome: Secreted ER Calcium Modulated Protein (SERCaMP) assay (AID 1508630; active means well fitted curve in the direction sought with a large enough effect; an effect the other way counts as inactive or inconclusive; further: on the % scale 0 is the no-effect control and ±100 the full control effect). Conditions: SH-SY5Y GLuc-SERCaMP (Gaussia luciferase released on ER calcium loss) secretion, thapsigargin, luminescence; series mostly up to 38.4 µM. The method in brief:
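The SH-SY5Y reporter protocol was run at 3 concentrations up to 38.3 uM (primary) or 11 concentrations (follow-up): 16 h compound, 100 nM thapsigargin for 4 h, then extracellular luciferase luminescence.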

[12] abbreviates: measured here: cell count channel max response.
Where [13] appears, read: measured here: lipid channel max response.

Chain of Cytochrome P450 3A4 (Homo sapiens) (P08684 whole entry, looked up): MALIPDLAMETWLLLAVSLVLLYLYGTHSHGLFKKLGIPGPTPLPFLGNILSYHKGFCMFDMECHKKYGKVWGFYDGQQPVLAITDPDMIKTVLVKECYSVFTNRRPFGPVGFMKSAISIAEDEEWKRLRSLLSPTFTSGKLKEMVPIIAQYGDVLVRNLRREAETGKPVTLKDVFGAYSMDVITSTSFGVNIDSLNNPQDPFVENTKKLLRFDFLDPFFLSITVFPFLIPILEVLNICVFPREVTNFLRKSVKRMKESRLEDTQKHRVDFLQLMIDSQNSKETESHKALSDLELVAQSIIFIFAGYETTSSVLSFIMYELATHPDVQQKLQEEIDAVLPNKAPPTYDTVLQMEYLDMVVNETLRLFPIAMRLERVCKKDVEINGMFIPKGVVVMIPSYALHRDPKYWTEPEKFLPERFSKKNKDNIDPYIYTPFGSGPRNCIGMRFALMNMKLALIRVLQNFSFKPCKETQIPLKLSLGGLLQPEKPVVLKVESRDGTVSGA
Chain of Glucocorticoid receptor (Homo sapiens) (P04150 whole entry, looked up, the tested form may be a part): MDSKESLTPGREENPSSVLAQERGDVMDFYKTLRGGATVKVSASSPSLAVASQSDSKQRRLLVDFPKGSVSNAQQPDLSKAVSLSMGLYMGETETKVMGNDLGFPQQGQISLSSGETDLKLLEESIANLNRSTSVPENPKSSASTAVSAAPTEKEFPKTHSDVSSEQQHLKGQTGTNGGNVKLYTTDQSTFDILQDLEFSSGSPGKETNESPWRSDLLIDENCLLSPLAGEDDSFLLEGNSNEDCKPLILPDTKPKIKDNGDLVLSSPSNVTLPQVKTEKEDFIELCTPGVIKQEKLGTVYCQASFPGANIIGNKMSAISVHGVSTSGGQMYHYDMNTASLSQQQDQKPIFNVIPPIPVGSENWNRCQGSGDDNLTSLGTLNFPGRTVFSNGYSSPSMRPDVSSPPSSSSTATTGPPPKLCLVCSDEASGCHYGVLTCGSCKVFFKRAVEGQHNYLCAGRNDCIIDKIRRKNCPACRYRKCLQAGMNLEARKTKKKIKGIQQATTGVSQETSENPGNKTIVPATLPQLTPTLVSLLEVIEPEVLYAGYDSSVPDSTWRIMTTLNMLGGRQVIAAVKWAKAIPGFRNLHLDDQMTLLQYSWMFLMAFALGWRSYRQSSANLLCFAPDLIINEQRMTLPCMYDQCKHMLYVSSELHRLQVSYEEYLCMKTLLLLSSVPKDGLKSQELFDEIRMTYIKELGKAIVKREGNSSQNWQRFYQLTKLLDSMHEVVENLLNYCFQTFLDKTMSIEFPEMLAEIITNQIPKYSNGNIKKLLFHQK
Chain of 3',5'-cyclic-AMP phosphodiesterase 4B (Homo sapiens) (Q07343 whole entry, looked up): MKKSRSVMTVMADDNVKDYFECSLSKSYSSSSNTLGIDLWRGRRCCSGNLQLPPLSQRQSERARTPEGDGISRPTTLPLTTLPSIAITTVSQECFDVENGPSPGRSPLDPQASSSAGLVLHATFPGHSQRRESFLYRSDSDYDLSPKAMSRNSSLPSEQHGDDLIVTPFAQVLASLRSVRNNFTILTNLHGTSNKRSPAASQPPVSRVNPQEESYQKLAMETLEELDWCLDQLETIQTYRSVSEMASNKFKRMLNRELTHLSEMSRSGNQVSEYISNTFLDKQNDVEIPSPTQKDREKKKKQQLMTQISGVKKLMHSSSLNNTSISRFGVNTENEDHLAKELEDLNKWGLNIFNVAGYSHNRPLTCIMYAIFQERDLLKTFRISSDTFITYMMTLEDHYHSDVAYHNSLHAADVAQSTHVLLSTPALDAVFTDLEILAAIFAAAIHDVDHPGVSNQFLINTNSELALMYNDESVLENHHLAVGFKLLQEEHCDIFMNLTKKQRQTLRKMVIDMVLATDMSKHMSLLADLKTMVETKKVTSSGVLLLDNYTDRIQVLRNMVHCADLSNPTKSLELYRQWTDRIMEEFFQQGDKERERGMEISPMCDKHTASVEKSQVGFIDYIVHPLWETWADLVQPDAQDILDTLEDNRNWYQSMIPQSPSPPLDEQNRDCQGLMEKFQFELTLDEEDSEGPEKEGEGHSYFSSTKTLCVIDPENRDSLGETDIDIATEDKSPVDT
Chain of Lysosomal acid glucosylceramidase (Homo sapiens) (P04062 whole entry, looked up): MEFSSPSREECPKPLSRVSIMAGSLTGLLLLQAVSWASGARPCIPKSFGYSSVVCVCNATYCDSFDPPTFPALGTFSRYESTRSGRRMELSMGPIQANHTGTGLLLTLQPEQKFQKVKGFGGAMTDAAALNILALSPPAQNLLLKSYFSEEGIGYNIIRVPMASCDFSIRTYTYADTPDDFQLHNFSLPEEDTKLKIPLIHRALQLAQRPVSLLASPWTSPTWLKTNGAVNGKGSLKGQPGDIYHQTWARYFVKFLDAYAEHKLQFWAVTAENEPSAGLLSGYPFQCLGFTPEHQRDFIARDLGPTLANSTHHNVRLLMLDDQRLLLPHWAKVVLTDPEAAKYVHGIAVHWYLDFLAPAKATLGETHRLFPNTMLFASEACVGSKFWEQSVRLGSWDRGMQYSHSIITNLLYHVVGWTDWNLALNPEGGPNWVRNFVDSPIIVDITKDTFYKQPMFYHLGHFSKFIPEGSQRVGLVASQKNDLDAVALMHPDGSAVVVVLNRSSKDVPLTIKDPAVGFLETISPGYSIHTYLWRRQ
Chain of Cytochrome P450 1A2 (Homo sapiens) (P05177 whole entry, looked up): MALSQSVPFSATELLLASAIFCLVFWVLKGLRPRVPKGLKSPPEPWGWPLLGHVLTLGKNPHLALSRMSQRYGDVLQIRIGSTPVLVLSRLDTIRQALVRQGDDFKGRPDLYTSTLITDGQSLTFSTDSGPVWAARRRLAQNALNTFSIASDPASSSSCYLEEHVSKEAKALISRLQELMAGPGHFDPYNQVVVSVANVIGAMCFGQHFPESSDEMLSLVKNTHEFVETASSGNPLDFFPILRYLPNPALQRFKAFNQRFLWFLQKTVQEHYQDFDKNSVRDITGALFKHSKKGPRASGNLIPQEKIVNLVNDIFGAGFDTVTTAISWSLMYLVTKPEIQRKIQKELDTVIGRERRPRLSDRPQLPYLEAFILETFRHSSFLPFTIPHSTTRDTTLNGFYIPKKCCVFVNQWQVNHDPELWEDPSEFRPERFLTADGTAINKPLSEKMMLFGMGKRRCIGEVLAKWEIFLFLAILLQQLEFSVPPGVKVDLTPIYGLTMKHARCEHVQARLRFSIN

In the case of `CC(C)CN1CC[C@@]2(CCCN(S(=O)(=O)c3ccccc3)C2)C1`, the Potency in experiment [1] is > 11.4 µM (inactive); in experiment [3], 25.1 µM (active); in [6], > 46 µM (inactive). The figures for the activity change, negative = inhibition in experiment [2], in experiment [4] and in experiment [10] were 1.83% (inactive), -7.95% (inactive) and 4.19% (inactive), respectively. Besides, the activity, negative = inhibition in experiment [5] is -0.418% (inactive). For the same molecule, the molecule was called inactive in [7]. Also, the Potency entry in experiment [8], in experiment [9] and in [11] was “inactive” throughout. Moreover, the max response in experiment [10] (setting [12]) stood at 1.96%; in [10] (setting [13]), 9.28%.

Turning to `Cc1nc2cnc(Oc3cccc(Cl)c3)nc2n(CCC#N)c1=O`, the Potency is > 11.4 µM (inactive) in experiment [1], 15.8 µM (active) in experiment [3] and > 46 µM (inactive) in experiment [6]. For the same molecule, the values for the activity change, negative = inhibition in experiment [2], in [4] and in experiment [10] were -16% (inactive), 1.8% (inactive) and 3.95% (inactive), respectively. Also, the activity, negative = inhibition in experiment [5] was -7.79% (inactive). For the same molecule, the call in experiment [7] was inactive. Also, the Potency entry in [8], in experiment [9] and in [11] was “inactive” throughout. The max response in [10] (setting [12]) was 19.7%; in [10] (setting [13]) it was 26.1%.

With `COc1ccc(NC(=O)N2CCCC3(CCN(C(=O)c4csnn4)CC3)C2)cc1`, the Potency in experiment [1] is > 11.4 µM (inactive); in experiment [6], > 46 µM (inactive). In addition, the activity change, negative = inhibition in experiment [2] was -1.51% (inactive); in experiment [4], -2.25% (inactive); in experiment [10], 6.81% (inactive). Besides, the Potency result in [3], in [8], in experiment [9] and in [11] was “inactive” each time. For the same molecule, the activity, negative = inhibition in experiment [5] is -9.13% (inactive). The result in experiment [7] was inactive. The max response in [10] (setting [12]) was determined as 11.2%; in [10] (setting [13]) it was 22.4%.

For `COC(=O)N1CCC2(CCCN(c3ccc(-c4ccccc4)cc3)C2)CC1`, the values for the Potency in experiment [1], in experiment [3] and in experiment [6] were > 11.4 µM (inactive), 20 µM (active) and > 46 µM (inactive), respectively. Further, the activity change, negative = inhibition in [2] is -0.311% (inactive); in [4] it was -18.6% (inactive); in experiment [10], -29.2% (inactive). For the same molecule, the activity, negative = inhibition in [5] was 3.59% (inactive). For the same molecule, the molecule was called inactive in experiment [7]. In addition, the Potency entry in [8], in experiment [9] and in [11] was “inactive” each time. Also, the max response in experiment [10] (setting [12]) is 11%; in experiment [10] (setting [13]) it was -21.4%.

As to `COc1ccc(NC(=O)N2CC3(CCN(C(=O)c4ccc(OC)cc4)CC3)C2)cc1`, the Potency in experiment [1] is > 11.4 µM (inactive); in [6] it was > 46 µM (inactive). The activity change, negative = inhibition in experiment [2] is -11.7% (inactive); in experiment [4] it was 16.6% (inactive); in experiment [10] it was 3.98% (inactive). For the same molecule, the Potency entry in experiment [3], in experiment [8], in experiment [9] and in experiment [11] was “inactive” in each case. Also, in experiment [5], the activity, negative = inhibition was -5.3% (inactive). For the same molecule, the molecule was classed as inactive in experiment [7]. Besides, the values for the max response in [10] (setting [12]) and in experiment [10] (setting [13]) were 12.3% and 17.6%, respectively.

`CC(=O)N1CCC2(CCCN(c3ccccc3)C2)CC1`: the values for the Potency in [1] and in experiment [6] were > 11.4 µM (inactive) and > 46 µM (inactive), respectively. Further, the activity change, negative = inhibition was -11.7% (inactive) in [2], 9.86% (inactive) in experiment [4] and 1.01% (inactive) in [10]. For the same molecule, the Potency entry in [3], in [8], in [9] and in experiment [11] was “inactive” each time. For the same molecule, in [5], the activity, negative = inhibition is -0.0216% (inactive). Moreover, in experiment [7], the molecule was called inactive. The max response in experiment [10] (setting [12]) amounted to 9.92%; in experiment [10] (setting [13]) it was 12.8%.

For `CC(=O)N1CCC2(CC1)CN(C(c1ccccc1)c1ccccc1)C2`, the Potency in experiment [1] was > 11.4 µM (inactive); in experiment [6], > 46 µM (inactive); in experiment [9], 15.8 µM (active). For the same molecule, the activity change, negative = inhibition was 14.1% (inactive) in experiment [2], -5.45% (inactive) in [4] and 1.46% (inactive) in [10]. The Potency entry in experiment [3], in experiment [8] and in experiment [11] was “inactive” throughout. In experiment [5], the activity, negative = inhibition is -8.55% (inactive). The call in [7] was inactive. In addition, the max response came to 13.6% in [10] (setting [12]) and 21% in experiment [10] (setting [13]).
